Compound activity (PubChem)
TDP1 cell noCPT: qHTS for Inhibitors of human tyrosyl-DNA phosphodiesterase 1 (TDP1): qHTS in cells in absence of CPT | DT40 Tdp1-/- hTDP1 cells, no CPT, ATP luminescence, 48 h | Potency, µM (doses to about 46.2 µM), for inactives: at the highest dose activity change, negative = growth inhibition, hits mostly inhibitors | 420,000 compounds, 15% hits; further: nearly all actives have a fitted effect of over 55% in size
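Readout: luminescence from CellTiter-Glo after 30 min in the dark at RT. Cells: DT40 Tdp1-/- with stable hTDP1, 400/well. Exposure: compounds alone, ≥48 hr, 37 °C.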
TDP1 cell CPT: DT40-hTDP1 cell growth loss with CPT; chicken DT40 Tdp1-/-;hTDP1 cells + 20 nM CPT, ATP luminescence, 48 h; 420,000 compounds, 12% hits; Potency, µM (doses to about 46.2 µM), inactives show at the highest dose activity change, negative = growth inhibition, usual class: inhibitors; AID 686979; further: nearly all actives have a fitted effect of over 55% in size
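Chicken DT40 Tdp1-/- cells stably complemented with human TDP1 were seeded at 400 cells/well in medium containing 20 nM camptothecin, exposed to pin-transferred compounds, and grown at 37 °C for at least 48 hr. Viability was read as ATP luminescence.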
Gal4-VP16 FLuc: Gal4-VP16 reporter inhibition counter-screen. Potency, µM (doses to about 53.6 µM), for the others: at the top dose activity, negative = inhibition, hits mostly inhibitors. Drosophila S2 Gal4-VP16 UAS-luciferase, luminescence, 20 h. AID 2546. 310,000 compounds, 3.5% hits;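 further: Gal4-VP16 expression switched on by copper sulfate through the metallothionein promoter; nearly all actives have a fitted effect of over 50% in size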
TDP1 inh: blocks human tyrosyl-DNA phosphodiesterase 1; Q9NUW8; recombinant TDP1, AlphaScreen DNA substrate cleavage; Potency, µM (titrated, usually from 130 µM), for inactives: at the highest dose activity change, negative = inhibition, most hits filed as inhibitors; 350,000 compounds, 0.28% hits; AID 485290; further: nearly all actives have a fitted effect of over 40% in size
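AlphaScreen read-out: signal falls as enzyme removes the 3' tyrosine-FITC from a 5'-biotinylated DNA oligo (15 nM, 5 min, RT). Enzyme was E. coli-made recombinant Tdp1 at 1 nM, exposed to compound for 15 min beforehand; beads 10 ug/ml, 10 min.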
RORg inh: ROR gamma (mouse) transcription inhibition. P51450. Drosophila S2 Gal4-RORgamma UAS-luciferase reporter, 20 h. Potency, µM (series often up to 53.6 µM), for the others: at the highest dose activity change, negative = inhibition, hits mostly inhibitors. 310,000 compounds, 5.4% hits. AID 2551; further: nearly all actives have a fitted effect of over 60% in size
Target sequence (P51450 whole entry, looked up, the tested form may be a part): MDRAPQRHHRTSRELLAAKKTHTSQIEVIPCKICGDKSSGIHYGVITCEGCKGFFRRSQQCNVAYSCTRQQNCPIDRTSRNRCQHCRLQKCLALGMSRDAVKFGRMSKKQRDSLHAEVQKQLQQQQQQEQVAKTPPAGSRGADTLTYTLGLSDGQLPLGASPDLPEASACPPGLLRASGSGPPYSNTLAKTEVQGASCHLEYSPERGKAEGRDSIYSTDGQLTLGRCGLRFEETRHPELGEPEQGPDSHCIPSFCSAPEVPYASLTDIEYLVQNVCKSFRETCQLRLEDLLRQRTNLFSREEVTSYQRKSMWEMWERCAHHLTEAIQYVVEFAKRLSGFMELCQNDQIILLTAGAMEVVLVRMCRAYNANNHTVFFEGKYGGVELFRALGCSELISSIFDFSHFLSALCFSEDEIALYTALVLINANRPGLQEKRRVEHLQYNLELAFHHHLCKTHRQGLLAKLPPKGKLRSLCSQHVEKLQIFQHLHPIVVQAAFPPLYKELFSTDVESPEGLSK
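Luciferase reporter read in Schneider cells carrying Gal4-RORγ (mouse) and UAS-Photinus luciferase; cells given compound 1 h before 700 uM copper sulfate induction, then incubated 20 h at ambient temperature.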
Active calls of the source: *; ? = inconclusive; · = no result given; [ ] = remark or other dose. A selection: hits, their analogues and other compounds. The true share with any hit is near 19%. The call rests on the fitted dose curve; in most records, active means well fitted curve in the direction sought with a large enough effect; inconclusive means small, poorly fitted or top-dose-only effect, or another doubt; inactive means no such curve, though single readings can be large; an effect the other way counts as inactive or inconclusive. On the % scale 0 is the no-effect control and ±100 the full control effect; potency means the concentration at half of the fitted maximal effect.

SMILES	TDP1 cell noCPT	TDP1 cell CPT	Gal4-VP16 FLuc	TDP1 inh	RORg inh
CCN(CC)C(=O)CSc1nc2sc3c(c2c(=O)n1CCOC)CCC3	-25%	10%	5%	·	1%[1.91 µM]
CCOc1ccc(NC(=O)Cn2sc3nc(C)cc(C)c3c2=O)cc1	2.6µM*	2.1µM*	11µM*	0%	?
COc1cc(/C=C/C(=O)NCCN2CCOCC2)cc(OC)c1OC	4%	-1%	-7%	3%	-2%
CN1C(=O)NC(c2ccc(C(F)(F)F)cc2)C2=C1CC(C)(C)CC2=O (stereo not given)	-14%	-9%	1%	·	8%
CCc1ccc(NC(=O)CSc2ccc(-c3ccccn3)nn2)cc1	23µM*	?	?	-2%	-13%
COc1cc(C(=O)NC2=NCCS2)cc(OC)c1OC	14%	0%	-6%	-2%	0%
COc1ccc(OCC(=O)NCc2ccc(Cl)cc2)cc1	0%	-5%	1%	·	2%
Brc1cccc(-c2nnc(CN3CCN(c4ccccn4)CC3)o2)c1	-18%	-3%	·	-2%	·
COCc1oc2ccc(NS(=O)(=O)c3ccc(C)cc3)cc2c1C(=O)OC	2.3µM*	3.7µM*	·	·	·
CCS(=O)(=O)Nc1cc(C(=O)N[C@H]2CCCCNC2=O)c2c(c1)nc(-c1ccccc1)n2C	-10%	1%	·	·	·
O=C(NNC(=O)c1ccccn1)c1ccc(OC(F)F)cc1	4.6µM*	5.8µM*	·	-1%	·
O=C(N/N=C/c1ccccn1)c1sc2ccccc2c1Cl	13µM*	16µM*	3.2µM*	9%	2.8µM*
CCOc1ccc(OCC)c(Nc2cc(C)nc3ncnn23)c1	-12%	1%	-5%	0%	-32%
CCC(=O)c1ccc(OCC(=O)OCC(=O)c2cc(C)n(C)c2C)cc1	5%	3%	1.3µM*	2%	0.89µM*
COC(=O)[C@@]1(Cc2ccccc2)[C@H]2C(=O)N(C)C(=O)[C@H]2[C@H]2CN=C(SCc3ccc(C)cc3)N21	16µM*	18µM*	·	1%[56.1 µM]	·
O=c1c2cc(Cl)ccc2nc(-c2ccc(Cl)c(Cl)c2)n1O	5.2µM*	5.2µM*	3%	·	-56%
COc1ccc(-c2ccc(NS(=O)(=O)c3cccc(C)c3)cc2)nn1	29µM*	?	·	3%	·
COc1ccccc1NC(=O)c1cc2c(=O)n(C)c3ccccc3c2n1C	15µM*	?	-2%	·	-4%
CCOC(=O)c1ccc(NC(=O)CCc2nc(-c3ccccc3)no2)cc1	29µM*	18µM*	-1%	0%	48%
COc1cc(Cl)ccc1OCc1cc(C(=O)N[C@H]2CCCCNC2=O)no1	0%	-11%	-4%	3%	18%
Cc1ccc2nc(-c3cccc(S(=O)(=O)N4CC(C)OC(C)C4)c3)cn2c1 (stereo not given)	15µM*	?	0%	2%	37%
CCN(CC)CC(=O)Nc1ccc(Oc2ccc(NC(=O)CN(CC)CC)cc2)cc1	-15%	1%	1%[10 µM]	8%	-21%
Cc1cc(NC(=O)CN(C)CC(=O)Nc2ccc(Cl)c(C(F)(F)F)c2)no1	16µM*	15µM*	·	-3%	·
Cc1cccc(OCCCC(=O)Nc2nccs2)c1C	?	-22%	-2%	2%	3.2µM*
COc1ccccc1-c1cc(C(=O)Nc2sc3c(c2C#N)CCC(C)C3)c2ccccc2n1 (stereo not given)	?	?	-3%	3%	8%
SMILES	TDP1 cell noCPT	TDP1 cell CPT	Gal4-VP16 FLuc	TDP1 inh	RORg inh
c1ccc2c(c1)NC1(CCCCC1)n1c-2nc2ccccc21	-17%	-10%	4%	-2%	2%
O=CNC(Cc1ccccc1)C(=O)O (stereo not given)	-9%	-5%	0%	2%	3%
O=C1CCCCC1Sc1nnc(Cc2cccs2)n1CCc1ccccc1 (stereo not given)	23µM*	?	5%	5%	-27%
O=C(CSc1nnc(-c2c[nH]c3ccccc23)o1)N1CCCCC1	?	-29%	-7%	6%	-5%
O=C(C[C@H]1C[C@H](C(=O)N2CCOCC2)[C@@]2(CCC3CCCC3)c3[nH]c4ccc(Cl)cc4c3CCN2C1=O)NCCc1ccccn1	16µM*	16µM*	·	0%[56.1 µM]	·
CCCC(=O)N(CCc1ccc(OC)cc1)Cc1nc2ccccc2c(=O)[nH]1	-28%	-9%	?	0%	10µM*
Cc1nn(Cc2ccc(F)cc2)c(C)c1NC(=O)CCCn1nc([N+](=O)[O-])cc1C	24%	-2%	3%	2%	-23%
Clc1ccc(SCCOCCN2CCc3ccccc3C2)cc1	?	?	4%[10 µM]	3%	-20%
Cc1[nH]c2ccccc2c1C(=O)c1cc(Cc2ccccc2)sc1N	16µM*	?	·	·	·
COC(=O)[C@@]1(Cc2ccccc2)[C@H]2C(=O)N(C)C(=O)[C@H]2[C@H]2CN=C(SCc3ccc(Cl)cc3)N21	12µM*	13µM*	·	1%[56.1 µM]	·
COc1ccccc1N1CCN(C(=O)/C=C/c2cccs2)CC1	?	?	-11%	-3%	36%
O=C(Nc1ccc(OCC(F)(F)C(F)F)c(C(F)(F)F)c1)c1ccccc1	23µM*	23µM*	·	·	·
O=[N+]([O-])c1ccc(Cl)c(CN2CCN(c3ncc(Cc4ccccc4)cn3)CC2)c1	16µM*	23µM*	·	·	·
O=C(NCc1ccccc1Cl)c1ccccc1NC(=O)c1nsc2ccccc12	16µM*	?	·	3%	·
CC(C)(C)OC(=O)C[C@H]1C/C=C\C[C@@H](CC(=O)NCCO)C(=O)NC[C@H](c2ccccc2)OC1=O	-15%	4%	·	2%	·
Cc1ccc(SCCC(=O)N2CCCC2)cc1	-11%	-3%	-6%	-9%	-36%
O=C(CCc1nc2cccnc2n1Cc1ccccc1)NCCc1ccc(Cl)cc1	21µM*	?	-3%	3%	43%
Cc1ccc(OCCNC(=O)c2ccc3ccccc3n2)cc1	?	?	1%	·	38%
Cc1nnc(SCC(=O)N2CCCC(C(=O)c3ccc(Cl)cc3)C2)o1 (stereo not given)	-8%	5%	-10%	-1%	30%
CCOC(=O)c1c(C)oc2ncnc(NCCCN3CCN(c4cc(C)ccc4C)CC3)c12	4.6µM*	7.3µM*	·	1%	·
O=C(OCc1ccccc1)c1cccc(-c2nnc(-c3ccccc3)o2)c1	-16%	?	?	1%	-21%
CC(=O)c1ccc(-n2c(-c3cc(-c4ccco4)[nH]n3)n[nH]c2=S)cc1	-5%	1%	13%	-6%	-26%
COc1ccc(O)c(/C=N/n2c(-c3ccco3)csc2=Nc2cccnc2)c1	?	-27%	-26%	7%	-20%
N/C(=N\S(=O)(=O)c1cc(C(F)(F)F)cc(C(F)(F)F)c1)c1ccncc1	?	-4%	-4%	6%	15%
COc1ccc(NC(=O)Cn2c(=O)sc3ccccc32)c(OC)c1	-21%	-22%	-6%	5%	13%
CCOc1cccc2c1OC1(C)CC2NC(=O)N1c1cccc(C(=O)N2CCN(c3ccccn3)CC2)c1 (stereo not given)	-20%	-23%	-9%	5%	15%
